Our source for the inhibition values is PubChem BioAssay AID588850 (Sanford-Burnham Center for Chemical Genomics, 2011).

Each structure is given as a SMILES string. About 3,100 (0.86%) of roughly 360,000 compounds were called active. Many of the other results were omitted from the sample, so actives are more common in it than they were. Unmarked numbers belong to inactive results.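 Rule for the calls: active = at least 50% inhibition at 5 µM, scaled per plate between neutral and stimulator controls; inactive = the rest.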

The nature of the assay: inhibitors of PAF-induced NF-kB signaling, primary screen, cell-based, GFP fluorescence, uHTS (AID 588850).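 Note: PAF is a Pseudomonas aeruginosa culture filtrate used as stimulus; plate controls were PAF-stimulated DMSO wells for no effect and unstimulated DMSO wells for full effect.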 The following applies: KKLEB NF-kB-GFP reporter, GFP fluorescence overnight, at 5 µM, hits give high values.
By inhibition is commonly meant the drop in the measured response relative to a control, in per cent. As for `Nc1nonc1-n1nnc(C(=O)N/N=C/C2CCCCC2)c1-c1ccccc1`, the inhibition was 3.7%.
Under `CC(=O)Nc1ccc(NC(=O)CSCc2cnn(-c3ccccc3)c2-n2cccc2)cc1` stands 11.8%; under `COc1cccc2sc(N(CCCN(C)C)C(=O)CCS(=O)(=O)c3ccccc3)nc12`, 88.4% (active); under `C=CCOc1ccccc1CNn1c(C)n[nH]c1=S`, 5.7%.
Under `Cc1cn([C@H]2C[C@H](O)[C@@H](CNC(=O)[C@H](N)Cc3cccnc3)O2)c(=O)[nH]c1=O` stands -3.6%; under `CN1c2ccc(C=O)c3c(C=O)ccc(c23)N(C)C1(C)C`, 88% (active).
In the case of `O=C(Nc1nnc(-c2ccc(F)cc2)s1)c1c(F)cccc1Cl`, the inhibition is 11%.
Under `O=C(c1ccccc1)N1CCN(C(=O)c2cc3nc(-c4ccccc4)cc(C(F)(F)F)n3n2)CC1` stands -4.4%.
Consider `O=C(c1cccnc1)N(c1cc2sc(=O)oc2c2ccccc12)S(=O)(=O)c1ccccc1`, for which the inhibition is 67% (active).
As for `CC1C(=O)Nc2ccccc2N1C(=O)c1c(F)cccc1F` (stereo not given), the inhibition was -2.1%.
As to `CCOC(=O)N1CCN(C(=O)c2ccccc2SCC(=O)NCC2CCCCC2)CC1`, the inhibition was -2%.
Under `CC(C)(C)NC(=O)Cn1c(SCC(=O)Nc2nccs2)nc2ccccc21` stands -6.3%; under `COC(=O)c1ccc(NC(=O)c2ccccc2NS(=O)(=O)c2ccccc2)cc1`, 59.8% (active); under `CCN1CCN(C(=O)N(Cc2ccc(Cl)cc2)S(=O)(=O)c2ccc(C)cc2)CC1`, 3.2%.
For the molecule `CCOC(=O)c1c(C)oc2cc(Br)c(OCC(N)=O)cc12`, the inhibition is -3.8%.
Under `COc1ccc(-c2[nH]ncc2CN(C)Cc2cccnc2)c(F)c1` stands 14.6%; under `CC(=O)OCC(COC(C)=O)OC(C)=O`, -7.3%.
Consider `CCOC(=O)N1CCN(S(=O)(=O)c2ccc3c(c2)C(C)C(=O)N3)CC1` (stereo not given), for which the inhibition is -4%.
Under `Cc1nn(-c2ccccc2)c(Cl)c1/C=N/NC(=O)c1nn(C)cc1[N+](=O)[O-]` stands 52% (active); under `O=C(Cc1ncc(C(F)(F)F)cc1Cl)Nc1cccc(Br)c1`, 7.6%; under `O=C(Nc1ccc2oc(-c3ccccc3F)nc2c1)c1ccco1`, -15%.
Under `O=C(CSc1nnc(-c2ccoc2)o1)N1CCOCC1` stands -7.3%; under `N#Cc1c(N)nc2c3c(sc(=N)c2c1N)NC(=O)CC3c1ccccc1Cl` (stereo not given), -8.3%; under `CCc1nc2c(OCCc3cccc(OC)c3)cccn2c1N(C)C(=O)c1ccc(C)cc1`, 5.8%.
Under `CC(C)Cc1oc(C(=O)O)cc1CN` stands 0.9%; under `Cc1ccc(NS(=O)(=O)c2ccc3c(c2)oc(=O)n3C)c(C)c1`, 21.8%; under `COc1ccc(CNc2ncnc3ccccc23)cc1`, 51.6% (active).
`CCOC(=O)N1CCN(C(=O)c2nn(-c3ccc(C)cc3)c(=O)c3c2c2ccccc2n3C)CC1`: the inhibition was -7.7%.
Under `COC(=O)[C@@H]1C[C@H]2CC[C@H](O)C[C@H]2N1Cc1ccc(N2CCN(C)CC2)cc1` stands 0.1%; under `CCN1CCC(O)(/C=C/c2ccc(C)cc2)C(C(=O)/C=C/c2ccc(C)cc2)C1` (stereo not given), 79.8% (active); under `COc1ccc(/C=C/C(=O)c2c(O)cc(OC)cc2OC)cc1`, -12.9%.
Under `CC(C(=O)Nc1ccccc1-c1ccccc1)N1CCOCC1` (stereo not given) stands 14.5%; under `N#CC1(Nc2ccc(-c3ccc(Cl)cc3)cc2)CCCC1`, -34.4%.
Under `Cc1cccc(CS(=O)(=O)c2ncc(Cl)c(C(=O)Nc3ccc(F)cc3)n2)c1` stands 81.7% (active); under `CC(C)Cn1cnc2c1c(=O)n(CC(O)c1ccccc1)c(=O)n2CC(C)C` (stereo not given), 9%.
With `NC(=O)C[n+]1cccc(C(N)=O)c1`, the inhibition is 0.4%.
Under `COc1cncc(-c2cnc3sc(NCCc4ccccn4)nn23)c1` stands 74.1% (active); under `COCCN(C(=O)CCC(=O)Nc1ccccn1)C(C(=O)NCCC(C)C)c1ccc(OC)cc1` (stereo not given), -7.9%.
In the case of `Cc1ccc(CS(=O)(=O)c2ncc(Cl)c(C(=O)Nc3nnc(C)s3)n2)cc1`, the inhibition is 92.5% (active).
Under `Cc1ccc(NC(=O)c2ccc(CSc3ncnc4nc[nH]c34)cc2)c(C)c1` stands -2.8%; under `NC(=O)c1nsc(C(=O)N(CC(=O)NCc2ccc(F)cc2)Cc2ccco2)c1N`, 6.2%; under `Cc1ccc(CC(=O)Nc2cccc(C#N)c2)cc1`, -4.9%.
Take `Cc1ccc(NC(=O)Nc2nnc(-c3ccncc3)s2)cc1`: the inhibition was 68% (active).
Under `COc1cc(OC)c(C(=O)NNC(=O)c2ccccc2-n2cccc2)cc1OC` stands -9.9%; under `CCNc1nc(N)nc(Oc2ccc(OCC)nn2)n1`, -19.3%.
Under `CSc1ccccc1C(=O)Nc1cccc(C(C)=O)c1` stands -14.6%; under `COc1ccc(CNC(=O)C(c2ccc(O)cc2)N(Cc2ccco2)C(=O)c2snc(C(N)=O)c2N)cc1` (stereo not given), 80.2% (active); under `CC(=O)N(Cc1cc(=O)[nH]c2ccccc12)c1ccc(C)cc1C`, 10.4%.
For the molecule `COc1ccc(-c2cc(C(=O)n3cnc4ccccc43)c3ccccc3n2)cc1`, the inhibition was 5.5%.
On to `Cc1ccnc(NS(=O)(=O)c2ccc(NC(=O)c3ccc(S(=O)(=O)N(C)C)cc3)cc2)n1`, for which the inhibition was 2.1%.
On to `CC(C)NS(=O)(=O)c1ccc(CCC(=O)N2CCOCC2)cc1`, for which the inhibition is 5%.
For `Cc1ccc(NC(=O)CSc2nnc(CNC(=O)c3ccccc3F)o2)cc1`, the inhibition is -6.4%.
Under `Cc1[nH]c2ccccc2c1SCC(=O)Nc1nccs1` stands 1%.
Under `CCOC(=O)C(=Cc1ccccc1)C(=O)c1ccccc1` stands 66.7% (active); under `COc1cccc(CCNC(=O)COc2cccc3c2OC(C)(C)C3)c1`, 17.3%.
Under `Cc1cc(-c2ccccc2)n2nc(C)c(-c3ccccc3)c2n1` stands 5.2%; under `CCOC(=O)C1=CCC2C(=O)N(Cc3ccccc3)C(=O)C12` (stereo not given), -1.4%; under `Cc1cc2nc(-c3ccco3)c(Cc3cccc(F)c3)n2c(C)c1Br`, 62.5% (active).
For the molecule `CC(=O)Nc1c2c(nn1-c1cccc(C)c1)CSC2`, the inhibition is 3.9%.
For `COc1ccc(N2CCN(C(=O)COc3ccc4c(C)cc(=O)oc4c3)CC2)cc1`, the inhibition is -21.4%.
Under `Cc1ccc(C)c(Cn2nnc3c(=O)[nH]c(C(=O)Nc4ccc(F)cc4)nc32)c1` stands 22.5%.
Under `CCC(C(=O)NCc1cccnc1)n1nc(C)c2sc3ccccc3c2c1=O` (stereo not given) stands 9.9%; under `COC(=O)C1=C(C)NC2=C(C(=O)c3ccccc32)C1c1ccc(-c2ccc(C(=O)O)cc2)o1` (stereo not given), 76.6% (active); under `COc1cc(C(O)c2nc(-c3cccc(C(=O)O)c3)cs2)ccc1F` (stereo not given), 12.4%.
Under `O=C(c1cc(COc2c(F)cccc2F)on1)N1CCSCC1` stands 19%; under `CC(C)=CC(=O)Nc1nnc(-c2ccc(F)cc2)s1`, 0.2%; under `Cc1cc(-c2n[nH]c(=S)n2/N=C/C(Br)=C/c2ccccc2)n[nH]1`, 87.5% (active).
With `O=C(c1cccnc1)N(Cc1ccccc1)C(=O)c1cccnc1`, the inhibition is 11.6%.
Under `COc1cc(C(=O)OC(C)C(=O)NCC2CCCCC2)cc(NC(=O)c2ccco2)c1OC` (stereo not given) stands -5.7%; under `O=C1/C(=C\c2ccccc2Cl)SC(=S)N1CCC(=O)N1CCCc2ccccc21`, 8.4%; under `COc1ccc(CN2CC[C@H]3C=CC[C@@H](C(=O)N4CCOCC4)[C@H]3C2=O)cc1OC`, -24.1%.
Under `O=C(NCCCN1CCN(c2ccccc2F)CC1)C1CCC(=O)N1C1CCCCC1` (stereo not given) stands -1.2%; under `CCCCc1nc2ccc(F)cc2cc1C`, -14.3%; under `CCC(=O)N1CCC(C)(C(=O)Nc2cc(OC)c(OC)c(OC)c2)C1` (stereo not given), 13.9%.
Under `CC(C)CC1C(=O)N(Cc2cn(CC3CCCCC3)nn2)CCS(=O)(=O)N1Cc1ccc(-c2ccc(Cl)cc2)cc1` (stereo not given) stands 55.8% (active); under `Cc1cccc(C)c1Cn1c(C)c(C(=O)NCc2cccc(Cl)c2)sc1=O`, 10.9%.
Consider `CCN(CC)S(=O)(=O)c1ccc(N2CCCC2)c(NC(=O)c2ccc([N+](=O)[O-])o2)c1`, for which the inhibition is 10.6%.
Under `Cc1ccc(C2=CSC3=NS(=O)(=O)CCN23)cc1C` stands 6.1%; under `NNc1cccc(C=Cc2ccccc2)cc1=O`, 3.8%.
In the case of `Cc1ccsc1C(=O)NC1CCCCC1C` (stereo not given), the inhibition is 6.2%.
For the molecule `Cc1cccc(NC(=O)c2ccc([N+](=O)[O-])o2)c1`, the inhibition is 59.4% (active).
Under `COCCCNc1ccn2nc(-c3ccc(CC(C)C)cc3)cc2n1` stands -77.9%; under `COc1ccccc1C(=O)Nc1nc2nc(-c3ccccc3)cc(=O)n2[nH]1`, -8%; under `COc1ccc(CC(=O)c2ccc(O)cc2O)cc1OC`, -7.8%.
With `N#CCCC(C#N)(c1cccnc1)N1CCOCC1` (stereo not given), the inhibition is -15.6%.
For `O=c1c2cc(Br)ccc2nc(-c2cccc(Cl)c2)n1O`, the inhibition is -1.4%.
Under `COc1ccc2cc(-c3[nH]ncc3CNCCn3nc(C)cc3C)ccc2c1` stands -8.4%; under `O=C(O)CCc1nc2cc(Cl)ccc2n(Cc2ccccc2)c1=O`, 2.1%; under `O=C(OCc1ccccc1)N1CCC2CC1c1cc(N3CCN(S(=O)(=O)c4cc(Cl)cc(Cl)c4)CC3)ccc12` (stereo not given), 10.1%.
Take `O=c1[nH]c(=S)[nH]c(O)c1/C=C1\C=Nc2ccccc21`: the inhibition is 69.3% (active).
Turning to `CCNC(=O)C1CCCN(C(=O)c2ccc(OC)cc2OC)CC1` (stereo not given), the inhibition was -9.2%.
Regarding `O=C(c1ccc(Cl)c(S(=O)(=O)N2CCCCCC2)c1)N1CCN(c2ccc(O)cc2)CC1`, the inhibition is 2.4%.
For `CN1CCc2c(sc3c2c(NCc2ccco2)nc2nnnn23)C1`, the inhibition is -14.3%.
Under `COc1ccc(/C=C/C(=O)NC(=S)NN2CCCCC2c2cccnc2)cc1` (stereo not given) stands -13%; under `Cc1ccc(NC(=O)Nc2cc(-c3ccccc3)nn2C)cc1Cl`, -3.9%.
